Key:
Assay in all cases: log2 ratio of Biotin-Ahx-Ub-VS probe labelling (fragment/DMSO); higher = less target engagement (more negative = stronger competition), active = hit call of the paper (q ≤ 0.05, log2 ratio ≤ -1)
Conditions in all cases: compound concentration: 200 uM; treatment time: 3 h
USP34 = USP34 (UniProt Q70CQ2)
Method in brief: (§1)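 Labelled DUBs from HEK293T lysate were NeutrAvidin-enriched, digested with LysC and trypsin, and run by diaPASEF LC-MS/MS. Before that, each 495 µg sample in Tris/CHAPS/IGEPAL buffer with protease inhibitors was treated in triplicate with fragment at 200 µM or vehicle for 3 h, then with Biotin-Ahx-Ub-VS at 0.5 µM final for 1 h. Values are average log2 ratios of fragment over vehicle by unpaired t-test, based on global-median-normalised Spectronaut label-free quantities from proteins with ≥2 unique peptides.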

USP36 = target: T1, USP36 (UniProt Q9P275)
T1 sequence (whole entry): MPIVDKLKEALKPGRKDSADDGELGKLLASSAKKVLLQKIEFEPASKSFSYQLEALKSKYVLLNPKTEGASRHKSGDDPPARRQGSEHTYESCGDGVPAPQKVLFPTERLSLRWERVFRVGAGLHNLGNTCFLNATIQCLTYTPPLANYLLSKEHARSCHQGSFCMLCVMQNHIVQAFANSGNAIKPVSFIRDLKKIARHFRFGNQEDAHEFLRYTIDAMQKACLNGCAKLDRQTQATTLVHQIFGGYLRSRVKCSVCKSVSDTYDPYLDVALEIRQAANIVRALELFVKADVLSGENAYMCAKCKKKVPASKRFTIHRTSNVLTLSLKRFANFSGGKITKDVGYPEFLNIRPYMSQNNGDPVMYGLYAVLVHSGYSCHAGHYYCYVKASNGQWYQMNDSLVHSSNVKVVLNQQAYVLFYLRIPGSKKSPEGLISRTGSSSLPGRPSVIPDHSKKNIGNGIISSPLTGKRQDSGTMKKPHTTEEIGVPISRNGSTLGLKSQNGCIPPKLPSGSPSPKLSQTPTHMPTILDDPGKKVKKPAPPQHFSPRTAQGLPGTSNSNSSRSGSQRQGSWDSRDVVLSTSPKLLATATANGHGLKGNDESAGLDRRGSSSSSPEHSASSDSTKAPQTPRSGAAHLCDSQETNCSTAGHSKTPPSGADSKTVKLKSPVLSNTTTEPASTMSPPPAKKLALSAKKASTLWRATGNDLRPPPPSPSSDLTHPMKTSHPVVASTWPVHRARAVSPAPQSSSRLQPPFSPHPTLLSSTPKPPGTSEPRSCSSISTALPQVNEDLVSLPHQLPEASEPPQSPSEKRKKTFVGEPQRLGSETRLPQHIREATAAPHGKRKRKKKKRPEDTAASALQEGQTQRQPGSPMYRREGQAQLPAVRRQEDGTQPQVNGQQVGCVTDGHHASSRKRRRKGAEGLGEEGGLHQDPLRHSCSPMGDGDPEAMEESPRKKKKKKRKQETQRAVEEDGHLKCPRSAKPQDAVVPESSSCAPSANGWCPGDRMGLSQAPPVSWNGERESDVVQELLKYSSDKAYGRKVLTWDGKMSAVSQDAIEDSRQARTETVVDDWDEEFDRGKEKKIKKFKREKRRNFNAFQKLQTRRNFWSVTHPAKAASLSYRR
Method in brief: as §1

USP38 = target: T2, USP38 (UniProt Q8NB14)
T2 sequence (whole entry): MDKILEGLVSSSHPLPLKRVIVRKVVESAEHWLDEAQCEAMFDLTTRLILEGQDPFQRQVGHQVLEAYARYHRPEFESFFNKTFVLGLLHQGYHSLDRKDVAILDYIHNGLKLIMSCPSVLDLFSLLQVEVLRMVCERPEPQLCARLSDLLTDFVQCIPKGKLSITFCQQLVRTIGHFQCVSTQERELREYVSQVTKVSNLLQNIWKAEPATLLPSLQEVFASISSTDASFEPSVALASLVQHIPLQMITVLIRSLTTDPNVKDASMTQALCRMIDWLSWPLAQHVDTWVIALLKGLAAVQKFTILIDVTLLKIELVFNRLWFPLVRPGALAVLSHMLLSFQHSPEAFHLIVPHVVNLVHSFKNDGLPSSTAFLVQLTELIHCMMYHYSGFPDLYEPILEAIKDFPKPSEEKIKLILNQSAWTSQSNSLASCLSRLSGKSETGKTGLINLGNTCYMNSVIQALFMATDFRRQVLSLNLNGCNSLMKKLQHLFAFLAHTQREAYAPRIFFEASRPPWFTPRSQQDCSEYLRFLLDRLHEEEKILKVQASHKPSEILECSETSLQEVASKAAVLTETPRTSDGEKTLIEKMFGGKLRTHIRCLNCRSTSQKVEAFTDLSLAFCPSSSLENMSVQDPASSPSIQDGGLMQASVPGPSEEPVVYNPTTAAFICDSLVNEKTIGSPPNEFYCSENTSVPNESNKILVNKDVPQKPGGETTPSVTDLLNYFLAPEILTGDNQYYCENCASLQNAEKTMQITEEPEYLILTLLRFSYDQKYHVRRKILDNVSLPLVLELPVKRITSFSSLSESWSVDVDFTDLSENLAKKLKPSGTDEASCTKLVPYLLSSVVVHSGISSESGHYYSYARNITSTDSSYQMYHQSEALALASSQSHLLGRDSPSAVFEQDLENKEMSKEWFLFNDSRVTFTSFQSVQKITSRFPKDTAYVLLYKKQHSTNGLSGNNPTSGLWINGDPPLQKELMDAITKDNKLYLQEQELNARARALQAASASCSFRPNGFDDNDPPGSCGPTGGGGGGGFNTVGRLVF
Method in brief: as §1

USP39 = target: T3, USP39 (UniProt Q53GS9)
T3 sequence (whole entry): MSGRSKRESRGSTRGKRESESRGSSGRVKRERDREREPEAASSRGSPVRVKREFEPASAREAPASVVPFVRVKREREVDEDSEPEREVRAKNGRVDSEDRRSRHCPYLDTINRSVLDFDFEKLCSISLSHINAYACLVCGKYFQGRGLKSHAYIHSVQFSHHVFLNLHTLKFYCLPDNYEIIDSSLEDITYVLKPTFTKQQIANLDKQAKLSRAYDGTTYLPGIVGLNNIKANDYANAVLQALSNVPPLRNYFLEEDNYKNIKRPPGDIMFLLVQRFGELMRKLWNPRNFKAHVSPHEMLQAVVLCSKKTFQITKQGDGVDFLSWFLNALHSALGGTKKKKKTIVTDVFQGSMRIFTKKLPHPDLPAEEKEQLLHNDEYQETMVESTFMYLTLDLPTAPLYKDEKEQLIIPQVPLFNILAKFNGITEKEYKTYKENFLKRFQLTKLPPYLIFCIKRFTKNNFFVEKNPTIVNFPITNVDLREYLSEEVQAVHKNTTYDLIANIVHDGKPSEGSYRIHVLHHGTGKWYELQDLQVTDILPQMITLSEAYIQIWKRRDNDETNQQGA
Method in brief: as §1

USP4 = target: T4, USP4 (UniProt Q13107)
T4 sequence (whole entry): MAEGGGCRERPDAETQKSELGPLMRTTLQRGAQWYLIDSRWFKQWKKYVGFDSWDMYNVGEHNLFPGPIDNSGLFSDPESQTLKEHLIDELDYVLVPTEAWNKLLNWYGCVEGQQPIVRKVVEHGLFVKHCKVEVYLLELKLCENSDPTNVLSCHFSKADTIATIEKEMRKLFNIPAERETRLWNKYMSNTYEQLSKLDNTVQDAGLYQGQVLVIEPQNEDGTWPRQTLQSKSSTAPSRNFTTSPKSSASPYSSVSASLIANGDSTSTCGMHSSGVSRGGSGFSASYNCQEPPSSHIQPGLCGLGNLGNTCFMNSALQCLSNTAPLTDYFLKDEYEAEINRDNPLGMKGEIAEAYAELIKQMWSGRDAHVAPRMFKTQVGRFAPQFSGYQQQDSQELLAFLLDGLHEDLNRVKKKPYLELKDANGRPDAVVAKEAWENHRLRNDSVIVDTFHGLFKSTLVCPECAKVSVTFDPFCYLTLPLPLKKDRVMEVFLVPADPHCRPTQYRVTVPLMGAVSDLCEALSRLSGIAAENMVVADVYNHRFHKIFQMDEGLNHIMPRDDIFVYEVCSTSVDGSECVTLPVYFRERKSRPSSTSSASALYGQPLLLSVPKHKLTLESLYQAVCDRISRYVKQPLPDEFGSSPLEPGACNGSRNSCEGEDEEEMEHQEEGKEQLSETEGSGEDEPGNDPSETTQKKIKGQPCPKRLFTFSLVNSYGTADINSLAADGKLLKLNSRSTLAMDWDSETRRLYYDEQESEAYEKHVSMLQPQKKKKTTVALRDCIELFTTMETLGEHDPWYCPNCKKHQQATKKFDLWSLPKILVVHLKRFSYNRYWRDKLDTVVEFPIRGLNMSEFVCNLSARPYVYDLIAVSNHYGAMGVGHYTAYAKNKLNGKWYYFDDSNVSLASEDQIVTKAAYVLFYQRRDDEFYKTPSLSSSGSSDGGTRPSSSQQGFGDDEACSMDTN
Method in brief: as §1

Measured: log2 ratio of Biotin-Ahx-Ub-VS probe labelling

Chain of USP34 (Q70CQ2 whole entry, the tested form may be a part): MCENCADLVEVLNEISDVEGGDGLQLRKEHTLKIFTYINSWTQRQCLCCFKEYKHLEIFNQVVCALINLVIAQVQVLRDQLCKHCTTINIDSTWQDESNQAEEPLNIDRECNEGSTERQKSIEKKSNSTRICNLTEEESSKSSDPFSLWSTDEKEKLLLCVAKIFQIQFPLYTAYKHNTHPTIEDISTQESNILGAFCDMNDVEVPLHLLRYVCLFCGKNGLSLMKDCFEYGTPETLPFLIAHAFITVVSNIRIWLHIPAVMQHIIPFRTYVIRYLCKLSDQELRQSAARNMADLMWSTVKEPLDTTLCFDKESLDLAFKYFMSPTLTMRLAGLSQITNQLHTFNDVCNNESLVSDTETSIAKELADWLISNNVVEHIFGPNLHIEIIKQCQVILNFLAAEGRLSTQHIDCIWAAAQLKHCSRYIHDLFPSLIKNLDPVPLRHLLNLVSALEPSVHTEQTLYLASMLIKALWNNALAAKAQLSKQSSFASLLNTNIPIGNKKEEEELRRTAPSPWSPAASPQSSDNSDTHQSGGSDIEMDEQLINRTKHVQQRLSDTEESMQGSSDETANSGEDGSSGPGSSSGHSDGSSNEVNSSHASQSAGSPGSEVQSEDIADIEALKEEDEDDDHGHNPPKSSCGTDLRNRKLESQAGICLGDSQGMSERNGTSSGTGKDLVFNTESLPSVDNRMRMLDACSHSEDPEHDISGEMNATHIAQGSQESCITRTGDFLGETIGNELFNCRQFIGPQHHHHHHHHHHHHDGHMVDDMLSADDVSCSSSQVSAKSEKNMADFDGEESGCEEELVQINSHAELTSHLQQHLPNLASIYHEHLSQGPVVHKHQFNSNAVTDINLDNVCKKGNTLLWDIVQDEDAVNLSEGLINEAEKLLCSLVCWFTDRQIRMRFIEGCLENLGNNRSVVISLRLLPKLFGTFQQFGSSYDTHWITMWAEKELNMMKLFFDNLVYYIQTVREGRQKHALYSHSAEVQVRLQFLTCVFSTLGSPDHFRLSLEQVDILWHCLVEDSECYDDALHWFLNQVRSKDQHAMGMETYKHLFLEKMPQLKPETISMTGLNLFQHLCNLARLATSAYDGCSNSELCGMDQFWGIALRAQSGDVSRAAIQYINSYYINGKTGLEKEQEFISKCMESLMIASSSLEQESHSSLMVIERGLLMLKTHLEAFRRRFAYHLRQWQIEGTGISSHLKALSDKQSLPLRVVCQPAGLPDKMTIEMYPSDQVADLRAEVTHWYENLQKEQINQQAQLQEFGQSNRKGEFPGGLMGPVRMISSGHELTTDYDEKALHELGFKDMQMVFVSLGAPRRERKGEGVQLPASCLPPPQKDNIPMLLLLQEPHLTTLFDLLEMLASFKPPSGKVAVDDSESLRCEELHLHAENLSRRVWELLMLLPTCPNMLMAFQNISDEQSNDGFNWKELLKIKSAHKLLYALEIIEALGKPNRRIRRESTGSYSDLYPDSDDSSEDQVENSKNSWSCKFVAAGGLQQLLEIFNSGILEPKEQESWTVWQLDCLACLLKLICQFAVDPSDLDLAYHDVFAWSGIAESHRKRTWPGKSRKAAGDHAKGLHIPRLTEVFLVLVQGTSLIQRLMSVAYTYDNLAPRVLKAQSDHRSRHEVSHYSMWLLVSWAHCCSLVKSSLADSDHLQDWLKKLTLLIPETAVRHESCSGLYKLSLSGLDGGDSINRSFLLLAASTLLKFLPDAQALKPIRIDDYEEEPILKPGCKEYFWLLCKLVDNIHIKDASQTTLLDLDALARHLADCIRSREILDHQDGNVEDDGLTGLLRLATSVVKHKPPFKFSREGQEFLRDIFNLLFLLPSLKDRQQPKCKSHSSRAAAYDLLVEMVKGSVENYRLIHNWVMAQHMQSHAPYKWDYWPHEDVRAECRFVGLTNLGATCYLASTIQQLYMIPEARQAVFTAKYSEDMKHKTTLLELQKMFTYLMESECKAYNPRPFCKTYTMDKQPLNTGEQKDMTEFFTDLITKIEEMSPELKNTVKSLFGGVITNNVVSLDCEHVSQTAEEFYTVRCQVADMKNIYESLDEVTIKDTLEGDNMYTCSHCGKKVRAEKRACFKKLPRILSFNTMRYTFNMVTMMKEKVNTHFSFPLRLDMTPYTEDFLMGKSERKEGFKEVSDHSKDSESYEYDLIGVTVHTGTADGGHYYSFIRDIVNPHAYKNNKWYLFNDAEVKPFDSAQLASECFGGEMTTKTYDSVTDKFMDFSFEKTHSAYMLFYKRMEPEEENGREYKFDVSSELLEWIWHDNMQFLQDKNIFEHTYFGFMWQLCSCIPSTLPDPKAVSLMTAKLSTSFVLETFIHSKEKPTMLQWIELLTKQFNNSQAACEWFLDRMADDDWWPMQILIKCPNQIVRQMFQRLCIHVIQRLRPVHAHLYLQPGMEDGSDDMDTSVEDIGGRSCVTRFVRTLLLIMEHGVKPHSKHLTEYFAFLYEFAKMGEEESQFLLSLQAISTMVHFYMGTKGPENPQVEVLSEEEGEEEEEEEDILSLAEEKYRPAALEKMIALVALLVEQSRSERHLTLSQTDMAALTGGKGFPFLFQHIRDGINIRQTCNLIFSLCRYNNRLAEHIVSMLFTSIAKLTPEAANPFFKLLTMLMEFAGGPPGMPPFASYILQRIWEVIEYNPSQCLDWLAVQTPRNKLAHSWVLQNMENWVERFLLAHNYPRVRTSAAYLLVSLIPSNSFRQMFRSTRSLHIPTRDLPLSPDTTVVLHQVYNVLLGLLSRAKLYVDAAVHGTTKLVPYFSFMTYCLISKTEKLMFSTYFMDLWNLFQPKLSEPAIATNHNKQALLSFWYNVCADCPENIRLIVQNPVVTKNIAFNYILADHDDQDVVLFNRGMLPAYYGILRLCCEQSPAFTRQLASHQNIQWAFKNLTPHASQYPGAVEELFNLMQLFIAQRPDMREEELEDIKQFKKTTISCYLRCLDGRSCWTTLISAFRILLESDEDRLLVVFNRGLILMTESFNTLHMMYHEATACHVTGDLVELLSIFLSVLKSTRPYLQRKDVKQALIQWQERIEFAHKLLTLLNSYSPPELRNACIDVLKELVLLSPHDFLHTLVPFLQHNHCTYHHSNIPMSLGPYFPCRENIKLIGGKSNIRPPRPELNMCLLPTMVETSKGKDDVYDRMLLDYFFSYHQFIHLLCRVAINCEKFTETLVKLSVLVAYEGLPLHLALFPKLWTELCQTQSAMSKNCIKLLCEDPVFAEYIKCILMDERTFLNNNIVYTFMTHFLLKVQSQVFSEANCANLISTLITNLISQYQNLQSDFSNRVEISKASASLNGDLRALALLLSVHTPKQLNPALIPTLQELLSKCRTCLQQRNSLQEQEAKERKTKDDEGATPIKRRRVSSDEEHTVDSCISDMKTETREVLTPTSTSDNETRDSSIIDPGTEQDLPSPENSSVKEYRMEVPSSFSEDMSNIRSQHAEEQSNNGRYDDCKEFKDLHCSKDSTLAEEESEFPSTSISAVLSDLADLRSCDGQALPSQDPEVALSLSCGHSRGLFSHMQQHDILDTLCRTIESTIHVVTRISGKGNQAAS

O=C(CCl)N1CCOCCC1c1ccccc1 (stereo not given)
inactive: USP34 0.169 | USP36 0.192 | USP38 0.104 | USP39 0.0858 | USP4 -0.196
